In one assay the target is CYLC1. Briefly: pooled miR-30 sensor sort-seq; sequence = guide strand. To be noted: shRNA.
In turn, TATGGGATCATTACTAGTCTTT came in with a sensor-assay potency score (higher = more potent) of -0.233. On the same count and under the same terms, to TTTCTTGTCATCTTTCTTGACA belongs -0.649. On the same count and under the same terms, to TTGACTTCTTGGATTGTTCATT belongs -0.552; to TTGCATCCTTTGCATCTCCTGA, -0.744; to TTATTCTGTGAGTAATTCCTTA, -0.37. Same read-out and setting: to TATCTTTTTGTGAACAATTTTT belongs -1.47; to TTTAGTTTTCTCTTCTACTATT, -1.07.

As to TTGAATCTTTCTTAGCATCCTT, the sensor-assay potency score (higher = more potent) was -0.0997. Still for that read-out and setting: the same measure for TTTTTCTTAACTTTCTTTGAAT: -0.75; for TTGATGGAGGAACTCTACCTGT: -0.867; for TTGATTTATCATTTGTACCTCT: 0.236.

TATTATCTGTCTTTGAATCTTT showed a sensor-assay potency score (higher = more potent) of 0.0737. On the same count and under the same terms, the same measure for TTCAGTATCTGAACCTTTGATT: -0.393; for TGAATCTTTCTTAGCATCCTTT: -0.674.

TTGTCATGTCTAGTAACTGTTA registered a sensor-assay potency score (higher = more potent) of -0.717. Still for that read-out and setting: the same measure for TAATTTTTTCTTATCCTTCTTT: 0.0107; for TTGAATGTAGTCTTTTTGGATG: -0.77; for TTCATCTTTCTGACTCTCCTTT: 0.625. Still for that read-out and setting: the same measure for TTCTCTTCTACTATTTGCTTGG: -0.0318. Same read-out and setting: the same measure for TTGTTGCATATGAACCTCCTTT: -0.831; for TTTATCATTTGTACCTCTCTGG: 0.594; for TTGGATGACATTCTGAATCCTC: 0.399.

For a further assay, the target named is CYP20A1. The description is as above. To be noted: shRNA.
TTATCTAATAATTCTTCTGAAA: the sensor-assay potency score (higher = more potent) is -1.37. Sequence TATCATACTGTCTTCTAGGATC displayed a sensor-assay potency score (higher = more potent) of -0.814. Same read-out and setting: to TACACTAAGAAGTACTGTGGTC belongs -0.206. The same measure, in the same setting: the same measure for TTTTGAACTTCTTCAGAGGTGG: 0.0133; for TTCATCATCAAACCGATCTGGA: -0.00182; for TCCTTCAATATCTTGAAGCTGG: -0.788. TTTATCTAATAATTCTTCTGAA registered a sensor-assay potency score (higher = more potent) of -0.378. On the same count and under the same terms, to TTTGCAGTTATTATGCAACTGG belongs -0.736. With ATGCTGACAATATCTGAGCTGC, the sensor-assay potency score (higher = more potent) was -0.739. Same read-out and setting: the same measure for ATACTTTGTTTCAATAACCTGT: -0.318; for TAAATCGGTCAATTTTTCCTTC: 0.481; for TTCTTCTGAAAGCTTTAGGAGG: -0.987.

The target of a further assay is CYP2E1. The assay is described as above. To be noted: shRNA.
As for TTGGGGATGAGGTATCCTCTGA, the sensor-assay potency score (higher = more potent) is -0.671.

On to TTGTAGTCAAAATGCTTGCGGA, for which the sensor-assay potency score (higher = more potent) is -0.87. Still for that read-out and setting: to TTATTGTAAAGCTGGAGCCAGG belongs -1.09. The same measure, in the same setting: to ATAGTCACTGTACTTGAACTTT belongs -0.806. The same measure, in the same setting: the same measure for ATATTCTTCAATTCCAACTGGA: 0.347; for TCACTGTACTTGAACTTTCCAT: -0.768.
Also: reference of the scale not given here.
